Pf Dd2 inh: inhibitors of Plasmodium falciparum Dd2 growth; AID 1347417; P. falciparum Dd2 growth, SYBR Green, 72 h; Potency, µM (series often up to 28.9 µM), for the others: at the top dose activity, negative = inhibition, most hits filed as inhibitors; 4.3% of 120,000 active; active = well fitted inhibition curve with a large enough effect;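 note: plate controls were DMSO vehicle for no effect and reference drug for full effect; nearly all actives have a fitted effect of over 65% in size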
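Readout: SYBR Green fluorescence, 485 nm excitation, 535 nm emission, after ~16 h lysis at 37C. Before that, Dd2-infected red cells (2.5% hematocrit) grew 72 h with compound, 29 uM top final concentration.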
An asterisk follows results filed as active; i = inactive; [ ] = dose if it differs, or a comment. Shown is part of a subset that was picked to be rich in hits. Potency is the fitted concentration of half-maximal effect.

SMILES	Pf Dd2 inh
O=C1COCCN1C1CCN(Cc2ccccc2)CC1	5%[44.1 µM]
CC(=O)N1CCNc2cc(Nc3ccc(F)cc3)ncc2C1	-13%[44.1 µM]
CCC1(N2CCN(C(=O)COc3cccc(Cl)c3)CC2)CCN(S(C)(=O)=O)C1 (centres undefined)	i
COc1cccc(C(=O)NCC2CCCN(Cc3nc4ccccc4[nH]3)C2)c1OC (centres undefined)	i
Cc1c(C(=O)OC2CCCC2)[nH]c2c1C(=O)CC(c1ccc(C(C)(C)C)cc1)C2 (centres undefined)	-18%
COc1cc(OC)cc(C(=O)N2CCC(c3n[nH]c(=O)n3Cc3ccc(F)cc3)CC2)c1	i
O=C(Cn1nc(-c2cccs2)ccc1=O)NC1CCCc2c1[nH]c1ccccc21 (centres undefined)	1%
COc1ccccc1NC(=O)CSc1nnc(-c2cccc(Cl)c2)o1	10%
CN1CCC(Oc2nccnc2N2CCc3ccccc32)C1 (centres undefined)	2.8µM*
COc1ccc(-c2ccnc(N[C@H]3CO[C@H]4[C@@H]3OC[C@H]4OC(=O)Nc3cccc(C(C)=O)c3)n2)cc1	-28%
CCOC(=O)c1cc(-c2ccccc2)n(CC(=O)Nc2cc(Cl)c(OC)cc2OC)c1C	i
Cn1nccc1C(=O)N1CCC(Oc2nccnc2N2CCOCC2)C1 (centres undefined)	114%
CC(C)C[C@@H](NC(=O)C1=C[C@@H](NC(=O)CC(C)(C)C)[C@@H](O)[C@H](O)C1)C(N)=O	17%[44.1 µM]
O=C(NC1CCS(=O)(=O)C1)c1cc2c(s1)CN(C1CCCC1)C2 (centres undefined)	i
CCn1ncc(N2CCCC(CC(=O)NCc3ccc(C)cc3)C2)cc1=O (centres undefined)	i
O=C(CCC1CCN(C(=O)c2ccccc2)CC1)Nc1ccccc1F	i
CCc1ccc2occ(CC(=O)N[C@H]3[C@@H](COC)[C@H]4OCC[C@@H]34)c2c1	-12%
CCc1nc2c(c(-c3ccc(Cl)cc3)n1)CCN([S+](=O)([O-])c1cccc(OC)c1)CC2	13µM*
COc1ccc(OC2CCN(C(C)=O)CC2)c(C(=O)N2CCCCC2CCO)c1 (centres undefined)	-11%
COc1ccc(-n2cc(C(=O)Nc3cc(F)ccc3F)c3ccccc3c2=O)cc1	i
COC1CCC12CCN(C(=O)c1cccc(C#N)c1)CC2 (centres undefined)	15%
Cn1cc(-c2ccc([S+](C)(=O)[O-])cc2)c2nc(CNc3ccccc3)cn2c1=O	-14%[44.1 µM]
CC(=O)NCCC(=O)N1Cc2ccccc2CC2(CCCN2Cc2ccncc2)C1 (centres undefined)	0%
Cc1ccc(-c2nnc(SCCOc3ccccc3)o2)cc1	6%
Cc1nnnn1CC(=O)Nc1nn(Cc2ccccc2)c2cccc(OC(C)C)c12	i
SMILES	Pf Dd2 inh
COc1ccccc1/C=C/CN1CCCC(CNC(=O)COc2ccccc2OC)C1 (centres undefined)	7.9µM*
COc1nc2c(cc1CNC(=O)C1CCCC1)C(=O)N(CCc1ccccn1)C2	-20%
CN(C)c1ccc(CNC(=O)Cn2c(-c3cccs3)cc3cc(Cl)ccc32)cc1	-6%
Cn1cc(C(=O)NCC2CN(Cc3ccccc3)CC23CN(c2ccccc2)C3)cn1 (centres undefined)	i
O=C(c1ccccc1F)N1CCCC(c2nc(C3CCOCC3)no2)C1 (centres undefined)	25%
CCn1cc(CN2CCC(N3C(=O)C4(CCCC4)C3c3ccccc3)CC2)cn1 (centres undefined)	1.6µM*
O=C1CN=C(c2ccccc2)c2cc(Cl)ccc2N1Cc1ccc(Cl)cc1	8.9µM*
CC(=O)Nc1cccc(-c2cc3c(cn2)CN(Cc2ccccc2)CCN3)c1	i
Cc1nc(-c2ccccc2Br)cc([C@H]2CN3CC[C@H]2C[C@@H]3CNC(=O)c2cccs2)n1	-21%
CN1c2cc(C(=O)NCc3ccccc3Cl)ccc2C(=O)N2CCCC21 (centres undefined)	-8%
COc1ccc(-c2noc([C@@H]3C[C@H](NC(=O)NC(C)C)CN3C)n2)cc1	22%[44.1 µM]
COc1ccc(NC(=O)c2c(OC)cc(=O)n3c2CCCC3)cc1	-22%
COc1ccc([C@@H]2CN(C(=O)c3sccc3C)[C@@H]3C4CCN(CC4)[C@@H]32)cc1	10µM*
CC(C)C[C@H](CO)NC(=O)C[C@@H]1c2nc(NC(=O)c3ccco3)sc2C[C@@H]2[C@](C)(CO)[C@H](O)CC[C@]21C	8.9µM*
Cc1ccc(Cl)cc1NC(=O)C1CCC(CNS(=O)(=O)c2cccc3nsnc23)CC1 (centres undefined)	3.5µM*
O=C1NCCCCCCN(C(=O)Nc2ccccc2F)[C@H]2C[C@H](c3nc(-c4cccnc4)no3)C[C@@H]12	-7%
O=C(C1CCC(CNS(=O)(=O)c2ccc(Br)s2)CC1)N1CCN(c2ccccc2)CC1 (centres undefined)	-6%
FC(F)(F)CN1C2CCC1CN(c1cc(Cl)ncn1)C2	11%
CCn1cnnc1CC1CCN(C(=O)c2ccc(OC)cc2OC)C1 (centres undefined)	-18%
O=C(NCC1CC1)c1cnc2n1CCN(CCc1ccccc1)CC2	8%[44.1 µM]
COc1ccc(-c2ccnc(N[C@H]3CO[C@H]4[C@@H]3OC[C@H]4OCC(N)=O)n2)cc1	-20%[44.1 µM]
COc1ccccc1C(=O)N1CCC(C(=O)O)(c2ccccc2)CC1	4%
O=C1NCCCCCN(C(=O)NCCc2ccccc2)[C@H]2CCCC[C@@H]12	-7%
O=C(NCc1ccc2c(c1)OCO2)c1ccc2c(c1)N(Cc1c(F)cccc1Cl)C(=O)c1ccccc1S2	7.1µM*
CC[C@H]1CN2CC[C@H]1C[C@@H]2CNC(=O)Nc1cccc(C#N)c1	i
SMILES	Pf Dd2 inh
CN(Cc1ccccc1)Cc1cn(C[C@H]2CC3CCN2C[C@@H]3C(=O)NCc2ccccc2)nn1 (some centres undefined)	i
COc1ccccc1CNC(=O)CCC1CCCN(S(=O)(=O)c2ccccc2F)C1 (centres undefined)	i
COc1ccccc1/C=C/CN1CCCC(CCC(=O)Nc2ccccc2F)C1 (centres undefined)	8.9µM*
CCCN(CCC)CCCNC(=O)C1CCN(S(=O)(=O)c2cccc3nsnc23)CC1	i
Cc1c(Cl)cccc1NC(=O)NCC1CCOCC1	9%
COCCNC(=O)C1c2ccccc2C(=O)N(CC(C)C)C12CCCCC2 (centres undefined)	-13%
CN(CC1CCOC1)C(=O)Nc1ccccc1 (centres undefined)	43%[5.79 µM]
CN[C@H](C(=O)N[C@@H]1C=C(C(=O)N[C@H]2CCCNC2=O)C[C@@H](O)[C@@H]1O)C(C)C	17%[44.1 µM]
Cc1nnc(-c2cc(-c3cccc(O)c3)ccn2)n1CCc1ccccc1	i
COc1cccc(CN2CCc3nc(N4CCN(C)CC4)ncc3C2)c1	-22%
O=C(c1ccccc1)N1CCC2(CC1)C(=O)NCN2Cc1ccc(Cl)cc1	-3%
CCOC(=O)c1cc(-c2ccccc2)n(CCC(=O)Nc2ccc(Cl)c(C(F)(F)F)c2)c1C	2.8µM*
O=C(Cn1c(-c2cccs2)cc2ccccc21)N1CCN(c2ccc(Cl)cc2)CC1	8%
O=C(c1cccc(Cl)c1)N1CCC2(CC1)CCN(Cc1cccs1)c1ccccc1O2	7.9µM*
Cc1ccc(-c2ncc3c(n2)OCCN(Cc2ccc(F)cc2F)C3=O)cc1	i

Assay outcomes (PubChem BioAssay)
